Screening data: PubChem, Broad Institute
BL2 CD40 inh: inhibitors of CD40-induced NF-kB signaling, primary screen, BL2 cells, luciferase reporter, single point; CD40L-induced, 4 h; inhibition, % at 10 µM; 83,000 tested, 0.94% active; AID 1053188, 2014;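 active means mean inhibition of at least 50% with a set share of replicates also reaching that level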
Of the large screens only hits and unclear results are named; the others gave an inactive call; [ ] = another dose, or the depositor's remark. The entries come from a sample that favours hits as a whole.

N#Cc1ccc(-c2ccc(C3[C@H]4CNC[C@@H]3N4C(=O)NC3CCCCC3)cc2)cc1 (some centres not stated)	none
COc1ccc2c3c(n(C)c2c1)[C@@H](CO)N(CC1CC1)CC31CN(Cc2ccc(F)cc2)C1	none
O=C(C1CCCC1)N1CC(=O)N2[C@H](CO)[C@@H](c3ccc(C#CCc4ccccc4)cc3)[C@H]2C1	none
c1ccc2oc(C3=NNC(=NC4CC4)SC3)cc2c1	BL2 CD40 inh 66
O=S(=O)(CCS(=O)(=O)c1ccccc1)c1ccccc1	none
CC(C)OCCCNC(=O)CNC(=O)c1ccc(Cl)c(Cl)c1	BL2 CD40 inh 27
N#C[C@H]1[C@H](c2ccccc2C2=CCCC2)[C@@H](CO)N1C(=O)NC1CCCC1	none
C[C@H]1CN(C)C(=O)c2cc(NS(C)(=O)=O)ccc2O[C@H]1CN(C)C	none
O=C(Nc1ccccc1F)N1CCCCN2[C@H](CO)[C@H](c3ccc(/C=C/c4ccccc4)cc3)[C@H]2C1	BL2 CD40 inh 89[25 µM]
O=C(c1ccc2c(c1)OCO2)N1C[C@@H]2N[C@H](C1)C2c1ccc(/C=C/c2ccccc2)cc1 (some centres not stated)	none
Cc1nnc(N2CCOCC2)c2nn(-c3ccccc3)c(C)c12	none
O=C(C[C@@H]1CC[C@@H]2[C@H](COC[C@H](O)CN2Cc2cc(F)cc(F)c2)O1)Nc1nccs1	none
Cc1nnc(C)c2c(C)n(/N=C/c3cc(Br)ccc3O)c(C)c12	none
Cc1ccc(CN(C)C[C@@H]2OCc3cnnn3CCCC(=O)N([C@H](C)CO)C[C@@H]2C)cc1	none
Cc1nn(C)cc1NC(=O)C[C@H]1CC[C@@H]2[C@H](COc3ccc(NC(=O)C4CCOCC4)cc3C(=O)N2C)O1	none
C[C@H](CO)N1C[C@H](C)[C@H](CN(C)C)Oc2ccc(NC(=O)NC3CCCCC3)cc2CC1=O	none
c1ccc(-n2nnc3c(N4CCOCC4)ncnc32)cc1	BL2 CD40 inh 68
CCOc1ncccc1C(=O)OC(C)C(=O)Nc1ccc(Cl)cn1 (configuration not stated)	BL2 CD40 inh 68
Cc1ccc(-c2cc(-c3ccccc3)c(C#N)c(N)n2)o1	BL2 CD40 inh 46.1
O=C(C1CCOCC1)N1CC(=O)N2[C@H](CO)[C@@H](c3ccc(C#CCc4ccccc4)cc3)[C@@H]2C1	none
c1ccc2c(Nc3nc(-c4ccncc4)nc4ccccc34)cccc2c1	none
CO[C@@H](CN(C)C(=O)C1CC1)[C@H](C)CN(C(=O)Nc1ccc(C(F)(F)F)cc1)[C@@H](C)CO	none
c1ccc(Cn2nnc3c(N4CCCC4)ncnc32)cc1	none
O=C(C1CCOCC1)N1CC(=O)N2[C@@H](CO)[C@H](c3ccc(/C=C/c4ccccc4)cc3)[C@@H]2C1	none
Cc1ccc(S(=O)(=O)Nc2cccc3c2O[C@@H](CN(C)C(=O)Nc2ccc(C(F)(F)F)cc2)[C@H](C)CN([C@H](C)CO)C3=O)cc1	none
O=C(C[C@@H]1CC[C@@H]2[C@H](COC[C@@H](O)CN2CC2CCCC2)O1)NCc1ccc(Cl)cc1	none
C[C@@H]1CN([C@H](C)CO)C(=O)c2c(c3ccccc3n2C)-c2ccccc2CO[C@@H]1CN(C)Cc1ccccc1	none
CNC[C@H]1Oc2ccc(NC(C)=O)cc2C(=O)N(C)C[C@H]1C	none
O=C(NC1CCCC1)c1cc2nc(-c3ccccc3)cc(-c3ccccc3)n2n1	none
COc1ccc(OCc2cccc(C(=O)Nc3cc(C)on3)c2)cc1	none
Cc1ccccc1S(=O)(=O)N1[C@@H]2CNC[C@H]1[C@@H]2c1ccc(-c2ccc(C#N)cc2)cc1	none
COc1ccccc1S(=O)(=O)N(C)C[C@H]1OCc2ccccc2-c2c(n(C)c3ccccc23)C(=O)N([C@@H](C)CO)C[C@@H]1C	none
O=C(COc1ccc2c(c1)OCO2)Nc1nccs1	BL2 CD40 inh 46.6
COc1cccc(NC(=O)N2CC(=O)N3[C@H](CO)[C@H](c4ccc(C#CC5CCCC5)cc4)[C@@H]3C2)c1	none
O=C(COc1ccc2c(c1)CCC2)Nc1ccccn1	BL2 CD40 inh 90
CC(=O)N(C)C[C@@H]1Oc2ccc(NS(C)(=O)=O)cc2C(=O)N(C)C[C@H]1C	none
Cn1cnnc1SCc1ccc(C(=O)NN)cc1	none
CN(C)C(=O)[C@H]1[C@H](CO)[C@H]2Cn3c(ccc(C4=CCCC4)c3=O)[C@@H]1N2CC1CC1	none
COc1ccc2[nH]cc(C3N4CC5(C)CN3CC(C)(C4)C5=O)c2c1 (configuration not stated)	none
Cn1cnnc1SCc1ccc(-c2ccc(Br)cc2)o1	BL2 CD40 inh 80
O=C(C[C@H]1CC[C@H]2[C@@H](COC[C@H](O)CN2Cc2ccc3c(c2)OCO3)O1)N1CCCCC1	none
O=C(Nc1ccccc1Cl)N1[C@@H]2CNC[C@H]1C2c1ccc(-c2ccccc2)cc1 (some centres not stated)	none
C(=Cc1cnc2ccccc2n1)c1ccc2c(c1)OCO2	BL2 CD40 inh 98
CC(C)NC(=O)N(C)C[C@H]1OCc2ccccc2-c2c(n(C)c3ccccc23)C(=O)N([C@@H](C)CO)C[C@@H]1C	none
O=C(Nc1cc(F)ccc1F)N1CC(=O)N2[C@H](CO)[C@@H](c3ccc(C#CC4CCCC4)cc3)[C@H]2C1	none
CC(C)NC(=O)N1[C@H](C#N)[C@@H](c2ccc(C#CC3CCCCC3)cc2)[C@H]1CO	none
Cc1ccc(-c2nc(N/N=C/c3ccncc3)c3ccccc3n2)cc1	BL2 CD40 inh 53
CC=Cc1ccc2n(c1=O)C[C@H]1[C@H](CO)[C@@H](C(=O)NC3CCCC3)N(Cc3ccccc3)[C@@H]21 (mixture of isomers)	none
CC(C)COC(=O)N(C)C[C@H]1OCc2ccccc2-c2ccccc2C(=O)N([C@H](C)CO)C[C@@H]1C	none
CC(=O)NC[C@@H]1[C@@H](c2ccc(C3=CCCCC3)cc2)[C@@H](CO)N1C(=O)C1CCC1	none
NNC(=O)c1cccc(COc2cccc(Br)c2)c1	none
C=C1C(=O)OC2CC1C(O)CC(C)=CCCC(C)=CC(O)CC2C (configuration not stated)	BL2 CD40 inh 87
O=C(Nc1ccc2c(c1)CCC2)c1cccs1	none
C[C@@H]1CN(C)C(=O)Cc2cc(N(C)C)ccc2O[C@H]1CN(C)C	none
c1cc2c(cc1C1=NNC(=NC3CC3)SC1)OCCO2	BL2 CD40 inh 92
C[C@@H]1CCCn2cc(nn2)COCCNC1=O	none
N#Cc1cccc(-c2ccc(C3[C@@H]4CN(C(=O)C5CCOCC5)C[C@H]3N4)cc2)c1 (some centres not stated)	none
O=C(NCC1CC1)[C@H]1[C@H](CO)[C@H]2Cn3c(ccc(-c4cccnc4)c3=O)[C@@H]1N2C(=O)C1CCCC1	none
c1ccc(-c2ccc([C@H]3[C@H]4CNC[C@@H]3N4Cc3cc(-c4ccccc4)on3)cc2)cc1	none
O=C(C1CCCC1)N1CC(=O)N2[C@H](CO)[C@@H](c3ccc(C#Cc4cccc(F)c4)cc3)[C@@H]2C1	none
O=C(Nc1cccc(S(=O)(=O)N2CCCCC2)c1)c1cccs1	none
O=C(O)c1ccc(Nc2nc3c(s2)CCCC3)cc1	BL2 CD40 inh 72
O=C(OCC(=O)N1CCN(c2ccccc2)CC1)c1cccs1	none
CCCSc1nc(C)c2cc(C)cc(C)c2n1	none
Oc1ccc(Cc2ccccc2)c2cccnc12	BL2 CD40 inh 83
COC(=O)c1ccc(CSCc2ccc(C(=O)OC)o2)o1	none
O=C(Nc1ccc(F)cc1)N1CCCCN2[C@H](CO)[C@@H](c3ccc(C#Cc4ccccc4)cc3)[C@H]2C1	none
OCc1ccc(O)c2ncccc12	none
O=C(Nc1nc2ccc(F)cc2s1)C1CC(=O)N(c2ccc3c(c2)OCCO3)C1 (configuration not stated)	none
Cc1nc2sccn2c(=O)c1CCN1CCC(=C(c2ccc(F)cc2)c2ccc(F)cc2)CC1	BL2 CD40 inh 27
O=C(C[C@H]1CC[C@H]2NC[C@H](O)COC[C@@H]2O1)NC1Cc2ccccc2C1	none
CC(C)NC(=O)N1CC(=O)N2[C@H](CO)[C@@H](c3ccc(/C=C/c4ccccc4)cc3)[C@H]2C1	BL2 CD40 inh 53[25 µM]
C/C=C/c1ccc([C@@H]2[C@@H](CO)N3C(=O)CN(C(=O)Nc4ccc(F)cc4)C[C@H]23)cc1	none
N#C[C@@H]1[C@H](c2ccc(C#CC3CCCC3)cc2)[C@@H](CO)N1C(=O)c1cccc(F)c1	BL2 CD40 inh 66
COc1ccc(NC(=O)c2ccc(OCC3CCCO3)cc2)cc1OC (configuration not stated)	none
CO[C@@H]1CC[C@@H]2CCN(C)C(=O)[C@@H](C)CN(C)C(=O)c3cc(C#N)ccc3OC[C@@H]1O2	none
CCCNC(=O)N1[C@@H]2CN(C(=O)NC(C)C)c3ccccc3[C@@H]2[C@@H]1CO	none
